Screening data (PubChem BioAssay)
Sampled rows, rich in hits. Any-hit rate of the full collection: about 10%.
GLS inh – inhibitors of human glutaminase (GLS); GLS enzymatic activity, qHTS titration; Potency, µM (doses to about 45.5 µM), inactives show at the top dose activity change, negative = inhibition, actives largely listed as inhibitors; 410,000 compounds, 0.21% hits; AID 624170; also: % is scaled to controls: 0 for no effect and ±100 for the full control effect
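Human kidney-isoform GLS in 45 mM KH2PO4 pH 8.2, 0.02% Tween-20, with compound, started with 1mM L-Glutamine (added stock). Glutamate oxidase/HRP/Amplex red coupled fluorescence read at start and after 30 min at RT.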
JMJD2A Tudor – inhibitors of human JMJD2A Tudor domain. O75164. AlphaScreen JMJD2A-Tudor / H3K4me3 peptide binding. Potency, µM (titrated, usually from 114 µM), for the others: top-dose activity change, negative = inhibition, actives largely listed as inhibitors. 390,000 compounds, 4.4% hits; also: % is scaled to controls: 0 for no effect and ±100 for the full control effect; nearly all actives have a fitted effect of over 50% in size
G9a block – G9a (human) methyltransferase inhibition | Q96KQ7 | G9a H3K9 monomethylation, AlphaScreen, 2 h | Potency, µM (highest dose often 102 µM), for the others: top-dose activity, negative = inhibition, hits mostly inhibitors | 350,000 compounds, 8.8% hits | AID 504332; also: % is scaled to controls: 0 for no effect and ±100 for the full control effect; nearly all actives have a fitted effect of over 75% in size
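Chemiluminescent proximity detection of H3K9 monomethylation, read after 10 min bead incubation in the dark. Reaction: 20 nM G9a, 500 nM biotin-H3K9 peptide, 20 uM SAM cofactor, 2 h, room temperature, following 15 min enzyme-compound preincubation.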
BAZ2B block – blocks human BAZ2B; Potency, µM (top dose mostly 114 µM), without a hit: at the highest dose activity change, negative = inhibition, actives largely listed as inhibitors; AlphaScreen BAZ2B-H3K14Ac peptide displacement; Q9UIF8; 360,000 compounds, 4.4% hits; also: % is scaled to controls: 0 for no effect and ±100 for the full control effect; nearly all actives have a fitted effect of over 60% in size
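Inhibition is scored as reduced AlphaScreen emission. The BAZ2B/b-H3(5-23)K14Ac complex (50 nM each) in PBS pH 7.4, 0.01% Tween-20 meets compound (up to 110 uM) for 30 min at RT before bead addition.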
HP1b binding inh – HP1-beta chromodomain-methylated histone interaction inhibition. P83916. AlphaScreen HP1-beta / biotin-H3K9me3 peptide binding. Potency, µM (series often up to 114 µM), for the others: at the highest dose activity change, negative = inhibition, most hits filed as inhibitors. 390,000 compounds, 0.56% hits. AID 540317; also: nearly all actives have a fitted effect of over 70% in size
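Compound inhibition of the preformed complex between 50 nM HP1-beta and 50 nM biotinylated H3K9me3 peptide was read by AlphaScreen. Buffer was PBS pH 7.4 with 0.01% Tween-20. Incubations ran 30 min at room temperature, with 10 ug/mL donor/acceptor beads.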
The depositor's hits bear a star; [ ] = another dose, or the depositor's remark. Calls follow the shape of the dose curve; as a rule, active = well fitted curve in the direction sought with a large enough effect; inconclusive = small, poorly fitted or top-dose-only effect, or another doubt; inactive = no such curve, though single readings can be large; an effect the other way counts as inactive or inconclusive. Potency is read from the fitted curve at half-maximal effect.

Results for O=C(CSCc1ccccc1)Nc1cc([N+](=O)[O-])ccc1F ?
GLS inh: -1%; JMJD2A Tudor: -28%; G9a block: 32µM*; BAZ2B block: inconclusive; HP1b binding inh: 33%

Results for COCc1cc(C)nc2c1C(=O)NC(c1ccc(NC(C)=O)cc1)N2Cc1ccccc1 (centres undefined) ?
GLS inh: 5%; JMJD2A Tudor: -6%; G9a block: -30%[59 µM]; BAZ2B block: -11%; HP1b binding inh: 19%

Results for COc1cc(C2C3C(=O)N(Cc4ccccc4)C(=O)C3ON2c2ccccc2)cc(OC)c1O (centres undefined) ?
GLS inh: 5%; JMJD2A Tudor: -32%; G9a block: 50µM*; BAZ2B block: inconclusive; HP1b binding inh: -10%

What do the screens show for `COc1ccc(CN2CCNC(=O)C2CC(=O)NCCc2cnccn2)cc1C` (centres undefined)?
GLS inh: -7%; JMJD2A Tudor: -10%; G9a block: 79µM*; BAZ2B block: -23%; HP1b binding inh: 39%

How did Cc1cccc(N2CSC3=C(C#N)C(c4ccc(C)o4)CC(=O)N3C2)c1 (centres undefined) do in these assays?
G9a block: 3.5µM*; BAZ2B block: 45µM*

How did Nc1nnn(CC(=O)N/N=C/c2ccc(Cl)cc2Cl)n1 do in these assays?
GLS inh: -3%; JMJD2A Tudor: -22%; G9a block: 3%; BAZ2B block: 1%; HP1b binding inh: 37%

How did CC/C(=N/NC(=O)c1ccc2c(c1)OCO2)c1ccccc1O do in these assays?
GLS inh: 14%; JMJD2A Tudor: -35%; HP1b binding inh: 28%

How did O=C(NC(=S)NN1CCCCC1c1cccnc1)c1ccc(Br)cc1 (centres undefined) do in these assays?
GLS inh: -15%; JMJD2A Tudor: -15%; G9a block: 45µM*; BAZ2B block: 0%; HP1b binding inh: 12%

Results for COc1ccc2[nH]c(=O)c(CN(C(C)=O)c3cc(C)ccc3C)cc2c1 ?
GLS inh: -6%

What do the screens show for `Cn1c(-n2cccc2)c(-c2c(-c3ccccc3)[nH]c3c2c(=O)[nH]c(=O)n3C)c(=O)[nH]c1=O`?
GLS inh: -11%; JMJD2A Tudor: -31%; G9a block: -4%[12.7 µM]; BAZ2B block: 79µM*; HP1b binding inh: -7%

What do the screens show for `CCCCNC(=O)N1c2ccccc2CC1C` (centres undefined)?
GLS inh: 8%; JMJD2A Tudor: -4%; G9a block: -6%; BAZ2B block: -7%; HP1b binding inh: 37%

Results for COC(=O)c1ccc(C(=O)N2CCCC(Nc3ccc(C(C)C)cc3)C2)cc1 (centres undefined) ?
GLS inh: 6%; JMJD2A Tudor: inconclusive; G9a block: 79µM*; BAZ2B block: inconclusive; HP1b binding inh: 12%

What do the screens show for `CCCN1C(=O)/C(=C/C=C2\N(CC)c3ccccc3C2(C)C)SC1=S`?
GLS inh: -7%; JMJD2A Tudor: 11µM*; G9a block: inconclusive; BAZ2B block: 1.8µM*; HP1b binding inh: 10µM*

What do the screens show for `Cc1noc(Cn2c(=O)c3cc4c(cc3n(CC(=O)Nc3ccccc3F)c2=O)OCO4)n1`?
GLS inh: 0%; JMJD2A Tudor: -8%; G9a block: -4%[59 µM]; BAZ2B block: -15%; HP1b binding inh: 7%

Results for Cc1ccc(NC(=O)CN(C)S(=O)(=O)c2ccc(Cl)s2)c(O)c1 ?
GLS inh: 15%; JMJD2A Tudor: -9%; G9a block: 14%[12.7 µM]; BAZ2B block: 12%; HP1b binding inh: 46%

What do the screens show for `C[C@H](NC(=O)[C@@H]1Cc2ccccc2CN1)C(=O)NC1CCCC1`?
GLS inh: -1%; JMJD2A Tudor: -5%; G9a block: 79µM*; BAZ2B block: -38%; HP1b binding inh: 35%

How did O=C(COc1ccccc1Cl)NC(=S)N1CCc2ccccc21 do in these assays?
GLS inh: 2%; JMJD2A Tudor: -25%; G9a block: 14%; BAZ2B block: 2%; HP1b binding inh: 8%

Results for Cc1cc(C(=O)CSc2ncccn2)c(C)n1Cc1ccco1 ?
GLS inh: -4%; JMJD2A Tudor: -11%; G9a block: 45µM*; BAZ2B block: 8%; HP1b binding inh: 48%

Results for O=[N+]([O-])c1cc(S(=O)(=O)Nc2ccccc2)ccc1N1CCN(c2ccccc2)CC1 ?
GLS inh: 2%; JMJD2A Tudor: 10µM*; G9a block: 32µM*; BAZ2B block: 40µM*; HP1b binding inh: inconclusive

What do the screens show for `CN(C)c1ccc(C(CNC(=O)c2ccccc2C(F)(F)F)N2CCOCC2)cc1` (centres undefined)?
GLS inh: 26%; JMJD2A Tudor: -19%; G9a block: -32%[59 µM]; BAZ2B block: -9%; HP1b binding inh: -11%

What do the screens show for `COc1ccc(NCc2cccn2-c2nnc(N3CCCCC3)s2)cc1OC`?
GLS inh: 18%; JMJD2A Tudor: inconclusive; G9a block: inconclusive; BAZ2B block: -29%[57.1 µM]; HP1b binding inh: inconclusive

How did O=C(O)CN1C(=O)SC(Nc2ccccc2C(=O)O)C1=O (centres undefined) do in these assays?
GLS inh: 21%; JMJD2A Tudor: inconclusive; G9a block: 40µM*; BAZ2B block: inconclusive; HP1b binding inh: 5%

How did CN1CCN(c2ccc(S(=O)(=O)N3CCCCC3)cc2NC(=O)/C=C/c2ccc(OC(F)F)cc2)CC1 do in these assays?
GLS inh: -1%; JMJD2A Tudor: -34%; G9a block: 45µM*; BAZ2B block: -38%; HP1b binding inh: -25%

Results for CCc1ccccc1NC(=O)N1CCN(Cc2nc3ccc(C)cc3o2)CC1 ?
GLS inh: 7%; JMJD2A Tudor: 2%; G9a block: 3%[12.7 µM]; BAZ2B block: -3%; HP1b binding inh: 19%

What do the screens show for `CN(C1CCCCC1)S(=O)(=O)c1ccc2c(c1)c(=O)c(C(=O)O)cn2C`?
GLS inh: 1%

How did CCOC(=O)c1c(C)[nH]c(CCC(=O)Nc2cc(C)ccc2OC)c1C do in these assays?
GLS inh: -10%; JMJD2A Tudor: -24%; G9a block: -7%[59 µM]; BAZ2B block: -27%; HP1b binding inh: 14%[57 µM]

How did CCc1cnc2c(c1SCc1c(F)cccc1Cl)c(=O)n(C)c(=O)n2C do in these assays?
GLS inh: -9%; JMJD2A Tudor: -11%; G9a block: 7%[59 µM]; BAZ2B block: -3%; HP1b binding inh: 8%

How did C=Cc1ccc(Cn2c(=O)n(-c3cccc(Cl)c3)c(=O)c3c4c(sc32)CN(C(C)=O)CC4)cc1 do in these assays?
GLS inh: 1%; JMJD2A Tudor: -16%; G9a block: inconclusive; BAZ2B block: -26%; HP1b binding inh: 21%

Results for Nc1ccc(-n2nncc2-c2ccc(Cl)cc2)cc1 ?
GLS inh: -3%; JMJD2A Tudor: inconclusive; G9a block: 7.1µM*; BAZ2B block: -7%; HP1b binding inh: -4%

How did Cc1ccc(S(=O)(=O)N/N=c2\sc3ccccc3n2C)cc1 do in these assays?
GLS inh: 1%; JMJD2A Tudor: -2%; G9a block: 0.79µM*; BAZ2B block: -11%; HP1b binding inh: 11%

What do the screens show for `CC1CCN(c2ccc(NC(=O)c3ccc([N+](=O)[O-])o3)cc2)CC1`?
GLS inh: 23%; JMJD2A Tudor: -26%; G9a block: 35µM*; BAZ2B block: -31%; HP1b binding inh: -1%
